Source: PubChem BioAssay (several laboratories)
Sampled rows, rich in hits. Any-hit rate of the full collection: about 1.2%.
CCHF vOTU inh-1 – CCHFV vOTU protease inhibitors, primary screen, biochemical, Pep-AMC substrate, fluorescence. Crimean-Congo hemorrhagic fever virus L polyprotein viral ovarian tumor (vOTU) protease …. inhibition, % at 11.5 µM. hit rate 0.55% among 370,000. AID 651958, 2012; further: 0% = vehicle wells with enzyme and 100% = no enzyme wells
RecA splice inh – Mtb RecA intein splicing inhibitors, primary screen, biochemical, fluorescence, HTS; cell-free RecA intein splicing; inhibition, % (concentration not given with the values); hit rate 0.75% among 290,000; AID 2221, 2009; in the data active means inhibition above about 30%; inconclusive means no clear call, values can overlap the other calls;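 further: 0% = vehicle wells and 100% = reference inhibitor control wells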
Mtb UGM inh – M. tuberculosis UGM enzyme inhibitors, primary screen, biochemical, fluorescence polarization, single point; AID 504406, 2011; UDP-galactopyranose mutase (Mycobacterium tuberculosis (strain ATCC 25618 / H37Rv)), …; inhibition, % at 10 µM; hit rate 0.06% among 320,000; purified UGM, fluorescence polarization probe displacement; in the data active means inhibition above about 10%, passing the limit was not always enough; inconclusive means no clear call, values can overlap the other calls
Target sequence (P9WIQ1 whole entry, looked up): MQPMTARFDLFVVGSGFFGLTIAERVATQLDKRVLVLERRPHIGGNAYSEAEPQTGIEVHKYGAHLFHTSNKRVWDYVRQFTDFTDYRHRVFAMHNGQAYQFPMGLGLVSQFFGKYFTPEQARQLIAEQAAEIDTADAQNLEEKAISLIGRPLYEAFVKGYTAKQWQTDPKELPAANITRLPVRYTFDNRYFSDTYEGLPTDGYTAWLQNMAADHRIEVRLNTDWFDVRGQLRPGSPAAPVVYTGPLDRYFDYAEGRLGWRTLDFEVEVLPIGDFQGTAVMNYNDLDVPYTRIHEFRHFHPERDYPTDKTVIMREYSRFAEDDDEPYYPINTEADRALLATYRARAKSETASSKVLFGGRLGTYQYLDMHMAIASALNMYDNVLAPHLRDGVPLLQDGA
Rv3671c protease – Rv3671c serine protease inhibitors, primary screen, biochemical, fluorescence polarization, M. tuberculosis H37Rv. P9WHR9. inhibition, % at 5.96 µM. hit rate 0.048% among 320,000. AID 2606, 2010; in the data active means inhibition above about 38%;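 further: extracellular domain of Rv3671c used as enzyme; 0% = enzyme with DMSO and 100% = no enzyme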
Mtb bLac sens – beta-lactam sensitization of Mtb H37Rv, H37Rv. M. tuberculosis H37Rv growth with meropenem, percent inhibition. inhibition, % at 25 µM. hit rate 0.27% among 330,000. AID 434955, 2010; call rule not given here;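 further: growth measured after seven days incubation then overnight dye step; 0% = bacteria only wells and 100% = bacteria with antibiotic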
CCHF vOTU inh-2 – CCHFV vOTU protease inhibitors, confirmation, biochemical, Pep-AMC substrate, fluorescence; shares compounds with CCHF vOTU inh-1; Recombinant CCHFV vOTU; inhibition, % at 11.5 µM; hit rate 17% among 1,900
* marks the source's active call; other numbers are inactive results; ? = inconclusive; / = no result shown. Unless noted, no stated cut-off is given here; in the data, active means inhibition above about 30%; inactive means the rest.

SMILES | CCHF vOTU inh-1 | RecA splice inh | Mtb UGM inh | Rv3671c protease | Mtb bLac sens | CCHF vOTU inh-2
CCN(CC)S(=O)(=O)c1cc(NC(=O)CN2C(=O)NC(C)(c3ccccc3)C2=O)ccc1C (stereo unspecified) | 34.2* | 3.4 | 1.4 | -9.2 | -1.0 | 3.7
O=C(Nc1cccc(Cl)c1N1CCCCC1)c1ccc2c(c1)OCCO2 | -14.9 | 3.5 | 1.2 | -6.3 | 11.0 | /
O=C(CC1C=CCC1)OCCN1CCN(C2CN(Cc3cn(Cc4ccccc4Cl)nn3)S(=O)(=O)C2)CC1 (stereo unspecified) | 7.9 | / | / | / | / | /
COc1ccc(OCC(=O)NC(=S)Nc2ccc3c4c(cccc24)CC3)cc1 | 29.9* | 0.3 | -0.7 | 0.7 | 0.6 | 2.3
COc1ccc(C(=O)CC(=O)C(=O)NCCc2cccc(C)c2)cc1 | 31.0* | 7.1 | -0.1 | -7.8 | 2.4 | -4.7
CCCCCCN1C[C@H](O)[C@@H](n2cc(-c3ccc(F)cc3)nn2)C[C@@H]1c1ccccc1 | 33.3* | / | / | / | / | -8.6
C=CCN1C(c2cccc(C(F)(F)F)c2)=CS/C1=C(/C#N)c1nnc(N2CCOCC2)n1-c1ccccc1 | 11.8 | 1.4 | -4.4 | 0.3 | -7.1 | /
CCN(Cc1cc(=O)n2ccsc2n1)c1cccc2ccccc12 | 53.6* | 0.6 | 2.2 | -3.5 | -4.0 | -3.9
CCN(C[C@H]1[C@@H](c2ccc(C3=CCCC3)cc2)[C@H](CO)N1Cc1ccccn1)S(=O)(=O)c1ccccc1[N+](=O)[O-] | 5.4 | / | / | / | / | /
CC1CCC2(CCC(=O)N2CCCOC(=O)NC(C)(C)C)CC1 (stereo unspecified) | 11.1 | / | / | / | / | /
O=c1oc2cc(O)c(Cl)cc2c2ccccc12 | 30.5* | -4.4 | 0.7 | 4.5 | 64.5 | -7.1
O=C(COc1ccccc1C(=O)Nc1ccccc1)c1ccc(Br)cc1 | -12.5 | -3.0 | 0.5 | -13.1 | -2.2 | /
COc1ccc(OC)c(S(=O)(=O)Oc2ccc(N)c3ccccc23)c1 | 29.8* | 17.2 | 1.9 | -32.7 | -14.1 | -13.8
COC(=O)CSc1nnc(-c2n[nH]c3c2CCC3)n1N | 1.7 | / | / | / | / | /
CCCCCCCCCCCCCCCC[N+](C)(C)Cc1ccc(F)cc1 | 56.2* | / | / | / | / | 57.3*
COC(=O)C1=C(C)N(C)C(=NCC2CC2)NC1c1cccc(C(F)(F)F)c1 (stereo unspecified) | -10.3 | / | / | / | / | /
C=CCN1[C@H](C#N)[C@@H](c2ccc(C#Cc3cccc(OC)c3)cc2)[C@H]1CO | 1.9 | / | / | / | / | /
COC(=O)C1=C(C)N(Cc2cccc(C(F)(F)F)c2)C(=NCc2ccc(OC)cc2)NC1c1cccc(F)c1 (stereo unspecified) | 35.0* | / | / | / | / | 3.7
COc1ccc(-n2c(SCC(=O)Nc3cc(C)c(NC(=O)c4ccccc4)cc3OC)nnc2-c2ccccc2F)cc1 | 2.0 | / | / | / | / | /
CC(=O)Oc1ccc(-c2csc(Nc3ccccn3)n2)cc1 | 42.1* | / | / | / | / | -1.9
CC(C)CCOP(=O)(c1ccc(N(C)C)cc1)C(O)c1ccccc1F (stereo unspecified) | 6.2 | 1.2 | -0.6 | -2.7 | -2.1 | /
C[n+]1c(-c2ccccc2)cc2c(=Cc3ccccc3)c3ccccc3n21 | 82.8* | / | / | / | / | 78.1*
CCOc1ccc(Br)cc1S(=O)(=O)Nc1cccc(S(=O)(=O)Nc2ccccc2C(=O)O)c1 | 30.0* | / | 5.7 | -2.5 | -5.2 | -4.0
Cc1onc(-c2ccc(Cl)cc2)c1-c1ccn(S(=O)(=O)c2ccccc2Cl)n1 | -3.5 | / | / | / | / | /
O=C1Cc2ccccc2C(=O)N1Cc1cccc(Cl)c1 | 64.5* | 0.9 | -0.6 | / | 1.3 | 54.4*
SMILES | CCHF vOTU inh-1 | RecA splice inh | Mtb UGM inh | Rv3671c protease | Mtb bLac sens | CCHF vOTU inh-2
CC(=O)N=Cc1c(C)c(C#N)c(=O)n(C)c1O | 16.5 | 2.9 | -2.0 | -5.9 | -2.5 | /
Cc1ccccc1OCC(=O)NC(=S)Nc1ccc2c3c(cccc13)CC2 | 12.0 | 1.9 | -1.7 | 5.6 | -5.2 | /
O=C(O)CC1S/C(=N/N=C/c2ccc(-c3ccc(Cl)cc3[N+](=O)[O-])o2)NC1=O (stereo unspecified) | 36.0* | 70.1* | 5.2 | -23.3 | 4.6 | 15.2
C/C(CC(=O)NC1CCCC1)=N\NC(=O)Cc1cccs1 | 5.3 | -0.9 | -0.3 | 8.2 | -4.9 | /
Cc1nnc(N/N=C\c2ccc(-c3cccc(C(=O)O)c3)o2)n1N | 72.9* | -7.6 | 1.0 | -60.9 | 0.8 | -24.6
COC[C@H]1CCCN1c1ccc2c(c1)O[C@H]1CCN(C1)S2(=O)=O | -5.2 | / | / | / | / | /
O=C(Oc1cncc(Cl)c1)c1sccc1Cl | -2.9 | 8.9 | 3.4 | 0.8 | 3.1 | /
Cc1[nH]c2c(C)cccc2c1CC(=O)O | -3.9 | -4.8 | -0.8 | 1.4 | 1.5 | /
Cc1ccc(S(=O)(=O)N/N=C2/CC(c3ccccc3)Oc3ccccc32)cc1[N+](=O)[O-] (stereo unspecified) | 38.5* | 5.3 | -2.8 | -4.6 | 18.0 | 10.2
O=C(Cn1ncc(Cl)c(Cl)c1=O)Nc1ccc2c(c1)OCO2 | 5.6 | / | 1.4 | -1.3 | 98.0 | /
O=C1C(Cl)=C(N2CCCCCC2)C(=O)N1c1ccc(Br)cc1 | 4.9 | 17.3 | 1.7 | -5.0 | / | /
CC(C)CCN(C)C1CCN(C(=O)Nc2ccc3c(c2)OCO3)CC1 | -1.0 | / | / | / | / | /
CCN(CC)c1ccc(/C=N/NC(=O)c2c(Cl)cnn2C)c(O)c1 | 36.1* | -44.7 | -0.6 | 5.4 | 7.7 | -11.0
CC(C)(C)OC(=O)N1CCCC(C(=O)Nc2cccc(C(=O)NCCCc3ccccc3)c2)C1 (stereo unspecified) | 31.3* | / | / | / | / | 1.0
CC(C)C[C@@H]1COc2cc(Br)ccc2S(=O)(=O)N1Cc1cn(Cc2ccco2)nn1 | 5.2 | / | / | / | / | /
Cc1ccc(/C=C2/SC(=S)N(CCCC(=O)Nc3ccc(O)cc3)C2=O)cc1 | 5.5 | 13.4 | / | / | / | /
COC(=O)[C@]12C[C@H](CC(=O)NCc3cccc4ccccc34)C(=O)N(Cc3ccccc3)C1=C[C@H](C(C)(C)C)O[C@@H]2C | 25.7 | / | / | / | / | /
CCCCC[n+]1ccn(C2=C([O-])c3ccccc3C(=O)/C2=N\S(=O)(=O)c2ccccc2)c1 | 16.5 | 5.9 | 0.2 | -30.2 | 2.8 | /
CCOC(=O)c1c(C)oc2c1cc(NS(=O)(=O)c1ccc(C(=O)O)cc1)c1ccccc12 | 45.1* | 21.1 | 2.2 | -9.7 | -3.4 | 3.5
CC(C)CCCCCCNC(=S)Nc1ccc(S(=O)(=O)N2CCOCC2)cc1 | 31.0* | 1.4 | -0.4 | -96.5 | 5.9 | 10.9
O=C1NCCCC2c3c(cc(Br)c(O)c3Br)OC12N1CCOCC1 (stereo unspecified) | -0.3 | -2.7 | -1.4 | 6.6 | 1.6 | /
O=C(NC1CCCCN(Cc2cccc(F)c2)C1=O)c1cccc(C(F)(F)F)c1 (stereo unspecified) | 7.9 | / | / | / | / | /
